Results taken from PubChem BioAssay (NCATS).
Records with an inconclusive call do not appear. Active and inactive are the calls of the source. Unless noted, the call rests on the fitted dose curve; in most records, active means well fitted curve in the direction sought with a large enough effect; inconclusive means small, poorly fitted or top-dose-only effect, or another doubt; inactive means no such curve, though single readings can be large; an effect the other way counts as inactive or inconclusive.

Tests used:
[1] = AP1 Signaling Pathway (AID 357; active means well fitted curve in either direction with a large enough effect, not every such curve was filed as active;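 further: ME-180 reporter cells stimulated with EGF at its EC50 level; on the % scale 0 is the no-effect control and ±100 the full control effect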); conditions: ME-180 AP-1-bla reporter, EGF-induced, beta-lactamase ratio, 5 h; at 38 µM (top of the series)
How it was run: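 A ratiometric CCF4 readout (405 nm excitation; 460 and 530 nm emission) quantified AP-1-driven beta-lactamase in ME-180 cells after 5 h with compound and EC50 EGF; AC50 values were derived for activators and inhibitors.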

[2] = NFAT Signaling Pathway (AID 444; active means well fitted curve in either direction with a large enough effect, not every such curve was filed as active;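 further: carbachol stimulus at about its EC50 of 1 µM final; on the % scale 0 is the no-effect control and ±100 the full control effect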); conditions: Jurkat NFAT-bla M1, carbachol, beta-lactamase ratio, 5 h; at 38 µM (top of the series)
How it was run: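 Jurkat cells with NFAT-driven β-lactamase reporter and co-expressed M1 receptor, stimulated with carbachol (final 1 uM, ~EC50), compound titration, 5 h at 37 °C. CCF4 loaded 1 h at RT; 460/530 nm ratio gave %activity and AC50.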

[3] = biological target: Glucocorticoid receptor (Homo sapiens) (UniProt P04150); test: GR-GFP Redistribution (AID 450;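 active means compounds whose dose series gives a full or clear partial fitted curve of increased nuclear translocation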; further: potency means the concentration at half of the fitted maximal effect); conditions: U2OS GR-GFP nuclear translocation, laser cytometry, 2 h
Sequence of Glucocorticoid receptor (Homo sapiens) (P04150 whole entry, looked up, the tested form may be a part): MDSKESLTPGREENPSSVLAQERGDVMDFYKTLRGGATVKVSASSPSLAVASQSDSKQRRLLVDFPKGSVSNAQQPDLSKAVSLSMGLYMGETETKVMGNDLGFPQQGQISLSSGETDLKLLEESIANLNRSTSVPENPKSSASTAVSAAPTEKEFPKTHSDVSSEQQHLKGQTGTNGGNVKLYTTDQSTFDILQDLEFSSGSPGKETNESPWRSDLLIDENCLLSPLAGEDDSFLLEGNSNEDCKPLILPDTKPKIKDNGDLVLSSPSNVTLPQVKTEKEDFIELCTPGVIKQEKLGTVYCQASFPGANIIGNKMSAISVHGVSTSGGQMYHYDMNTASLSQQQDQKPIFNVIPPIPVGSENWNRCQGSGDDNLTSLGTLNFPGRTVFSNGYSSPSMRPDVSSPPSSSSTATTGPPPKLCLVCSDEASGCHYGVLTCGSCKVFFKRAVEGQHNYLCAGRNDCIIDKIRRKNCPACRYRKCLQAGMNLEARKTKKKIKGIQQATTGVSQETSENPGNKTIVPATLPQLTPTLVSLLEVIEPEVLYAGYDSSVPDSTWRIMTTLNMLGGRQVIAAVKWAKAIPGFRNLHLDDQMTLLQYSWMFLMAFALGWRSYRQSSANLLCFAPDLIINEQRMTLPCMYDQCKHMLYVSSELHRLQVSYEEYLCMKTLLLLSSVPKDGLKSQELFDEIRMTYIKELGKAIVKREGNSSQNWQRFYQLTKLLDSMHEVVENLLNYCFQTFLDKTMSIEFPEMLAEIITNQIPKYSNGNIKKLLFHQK

[4] = biological target: Glucocorticoid receptor (Homo sapiens) (UniProt P04150); test: GR-EFC Redistribution (AID 451; calls by dose curve; further: potency means the concentration at half of the fitted maximal effect); conditions: CHO-K1 GR-EFC translocation, beta-gal luminescence, 2 h
How it was run: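 CHO-K1 cells expressing nuclear EA and GR-ED fragments of b-gal; compounds titrated up to 46 uM final, 2 h at 37 C. GR nuclear translocation read as complemented b-gal luminescence after 1 h RT detection.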

[5] = biological target: 3',5'-cyclic-AMP phosphodiesterase 4B (Homo sapiens) (UniProt Q07343); test: qHTS Assay for Inhibitors of PDE-IV (AID 607; active means well fitted activation curve with a large enough effect in the main read-out, with a control signal flat, not every such curve was filed as active; further: % of control where 0% means no effect); conditions: HEK293 ACTOne CNG channel cells, membrane potential fluorescence; series mostly up to 22.9 µM
Sequence of 3',5'-cyclic-AMP phosphodiesterase 4B (Homo sapiens) (Q07343 whole entry, looked up): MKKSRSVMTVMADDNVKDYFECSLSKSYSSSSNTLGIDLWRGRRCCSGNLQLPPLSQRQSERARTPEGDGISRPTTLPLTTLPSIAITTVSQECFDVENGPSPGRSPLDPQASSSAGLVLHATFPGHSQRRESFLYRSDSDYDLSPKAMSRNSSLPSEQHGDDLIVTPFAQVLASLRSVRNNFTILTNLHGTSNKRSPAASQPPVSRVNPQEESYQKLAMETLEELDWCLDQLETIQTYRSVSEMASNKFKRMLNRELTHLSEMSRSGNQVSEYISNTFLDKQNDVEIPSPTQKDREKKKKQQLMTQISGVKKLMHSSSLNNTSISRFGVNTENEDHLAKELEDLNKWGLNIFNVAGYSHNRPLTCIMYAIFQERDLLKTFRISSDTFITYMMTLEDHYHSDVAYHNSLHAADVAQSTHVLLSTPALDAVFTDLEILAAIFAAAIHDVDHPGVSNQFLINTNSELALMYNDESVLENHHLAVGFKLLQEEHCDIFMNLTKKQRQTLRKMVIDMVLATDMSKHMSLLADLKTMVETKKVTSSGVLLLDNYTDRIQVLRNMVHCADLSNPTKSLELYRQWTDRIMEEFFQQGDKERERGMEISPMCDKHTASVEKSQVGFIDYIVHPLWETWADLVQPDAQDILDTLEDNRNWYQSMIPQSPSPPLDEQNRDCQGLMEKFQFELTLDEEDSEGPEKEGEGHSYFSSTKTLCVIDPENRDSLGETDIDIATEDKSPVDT
How it was run: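 Cell-based read-out of cAMP via a modified cyclic nucleotide-gated channel and membrane potential dye (535/590 nm) in HEK293 cells expressing PDE4 endogenously. Compounds tested up to 22.9 uM final; 100 uM RO 20-1724 reference.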

[6] = biological target: Guanine nucleotide-binding protein G(i) subunit alpha-1 (Homo sapiens) (UniProt P63096); test: qHTS Assay for Inhibitors of RGS12 GoLoco Motif Activity (Green Fluorophore) (AID 879); conditions: Galphai1/FITC-RGS12 GoLoco peptide, fluorescence polarization; series mostly up to 57.1 µM;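 further: 0% = labeled peptide with Gαi1 and full inhibition = labeled peptide alone without protein; negative values mean loss of peptide binding seen as reduced polarization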
Sequence of Guanine nucleotide-binding protein G(i) subunit alpha-1 (Homo sapiens) (P63096 whole entry, looked up): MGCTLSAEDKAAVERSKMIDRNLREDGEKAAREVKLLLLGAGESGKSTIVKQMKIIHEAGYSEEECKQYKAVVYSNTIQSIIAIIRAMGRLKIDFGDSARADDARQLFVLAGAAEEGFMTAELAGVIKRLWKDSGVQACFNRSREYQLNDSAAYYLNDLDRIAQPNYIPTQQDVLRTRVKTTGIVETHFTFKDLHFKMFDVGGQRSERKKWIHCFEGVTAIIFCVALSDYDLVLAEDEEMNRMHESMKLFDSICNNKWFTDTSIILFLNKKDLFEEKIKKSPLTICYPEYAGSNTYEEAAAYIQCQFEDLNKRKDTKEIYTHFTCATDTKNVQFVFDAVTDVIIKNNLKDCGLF
How it was run: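 A drop in FITC polarization marked displacement of the FITC-tagged RGS12 GoLoco peptide (10 nM) from Gαi1 (50 nM). Compounds were incubated 10 min at room temperature in Tris pH 7.5 buffer containing 150 mM NaCl, 0.1 mM GDP and 0.05% NP40; unlabeled peptide titration served as control.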

[7] = qHTS Assay for Identification of Small Molecule Antagonists for NFkB Signaling Pathway (AID 895; active means well fitted inhibition curve with a large enough effect in the signal ratio, with a control signal flat, not every such curve was filed as active; the % refers to the signal ratio; further: potency means the concentration at half of the fitted maximal effect); conditions: NFkB beta-lactamase reporter cells, FRET ratio 460/530, stimulated with 10 pM TNF alpha; series mostly up to 38.3 µM
How it was run: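 ME-180 NFkB-bla cells (beta-lactamase under NFkB response element), plated overnight, treated with compound then 10 pM TNF alpha (about EC50) for 5 hrs at 37 C. LiveBLAzer FRET read at 460/530 nm emission, 405 nm excitation.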

[8] = Confirmation and Secondary Assay for Modulators of Hemoglobin Beta Chain Splicing at IVS2 654 locus (AID 910); conditions: HeLa EGFP-654 splicing reporter, GFP fluorescence, 48 h; series mostly up to 46.1 µM;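 further: HeLa cells stably carrying EGFP split by mutant beta-globin IVS2-654 intron; % of control where 0% means no effect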
How it was run: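 HeLa cells stably expressing EGFP interrupted by β-globin IVS2-654 intron, seeded overnight in Opti-MEM/2% FCS, then treated 2 days at 37 °C. Restored splicing read as total peak GFP intensity per well by laser scanning cytometry (488 nm excitation, 500–520 nm emission); 500 nM antisense PNA as control.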

[9] = Confirmation and Secondary Assay for Modulators of Hemoglobin Beta Chain Splicing at IVS2 705 locus (AID 930); conditions: HeLa EGFP-705 splicing reporter, GFP fluorescence, 48 h; series mostly up to 46.1 µM;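 further: HeLa cells stably expressing the EGFP-705 splicing reporter; GFP fluorescence per well restored by corrected splicing of the IVS2-705 intron in EGFP; % of control where 0% means no effect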
How it was run: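 Read-out: total peak GFP fluorescence per well (488 nm excitation, 500-520 nm emission) by laser-scanning cytometry. Cells: HeLa EGFP-705 splicing reporter, 2 days compound exposure in Optimem/2% FCS.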

[10] = biological target: Muscarinic acetylcholine receptor M1 (Rattus norvegicus) (UniProt P08482); test: qHTS Assay for Antagonists of Acetylcholine Muscarinic M1 Receptor: Measurement of IP-One Response (AID 944); conditions: CHO-M1 cells, IP-One HTRF, antagonist mode; series mostly up to 46.1 µM; further: nearly all actives have a fitted effect of over 75% in size
How it was run: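 Antagonist mode with rat M1 receptor transfected into CHO cells. Compound is added first for 10 min, carbachol at its EC80 follows for 30 min, and lysis reagents then allow TR-FRET detection of accumulated IP1.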

[11] = biological target: Pyruvate kinase (Leishmania mexicana) (UniProt Q27686); test: qHTS Validation Assay for Inhibitors of Leishmania Mexicana Pyruvate Kinase (AID 945);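 further: 0% = DMSO only neutral control wells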; conditions: purified L. mexicana pyruvate kinase, enzyme activity, E451W mutant enzyme; series mostly up to 57.5 µM
Sequence of Pyruvate kinase (Leishmania mexicana) (Q27686 2-499 E452W): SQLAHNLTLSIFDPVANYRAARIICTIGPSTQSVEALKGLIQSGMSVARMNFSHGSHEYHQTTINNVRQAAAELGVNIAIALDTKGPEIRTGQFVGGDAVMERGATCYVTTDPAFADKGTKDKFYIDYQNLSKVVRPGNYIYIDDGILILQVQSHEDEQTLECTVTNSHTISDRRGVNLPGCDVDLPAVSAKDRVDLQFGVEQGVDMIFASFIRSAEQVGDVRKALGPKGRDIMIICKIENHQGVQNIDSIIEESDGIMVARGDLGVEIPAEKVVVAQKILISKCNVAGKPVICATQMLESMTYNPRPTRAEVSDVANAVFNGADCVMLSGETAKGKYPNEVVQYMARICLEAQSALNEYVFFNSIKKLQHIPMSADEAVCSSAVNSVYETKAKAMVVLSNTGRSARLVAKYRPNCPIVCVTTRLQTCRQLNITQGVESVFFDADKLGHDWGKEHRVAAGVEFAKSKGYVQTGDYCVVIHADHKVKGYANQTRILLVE
How it was run: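 Luminescent ATP detection (PKLight) after a 1 h room-temperature reaction of 0.2 nM LmPYK E451W mutant with 0.5 mM PEP and 0.1 mM ADP at pH 7.2. Activity is normalized to DMSO-only control wells.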

[12] = biological target: Pyruvate kinase PKM (Homo sapiens) (UniProt P14618); test: qHTS Assay for Activators of Human Muscle Pyruvate Kinase (AID 954; active means well fitted curve in the direction sought with a large enough effect, not every such curve was filed as active;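 further: 0% = uninhibited enzyme and -100% = no enzyme or full thiadiazolimine inhibition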); conditions: purified human muscle pyruvate kinase, luciferase-coupled luminescence, 1 h; series mostly up to 57.5 µM
Sequence of Pyruvate kinase PKM (Homo sapiens) (P14618 whole entry, looked up): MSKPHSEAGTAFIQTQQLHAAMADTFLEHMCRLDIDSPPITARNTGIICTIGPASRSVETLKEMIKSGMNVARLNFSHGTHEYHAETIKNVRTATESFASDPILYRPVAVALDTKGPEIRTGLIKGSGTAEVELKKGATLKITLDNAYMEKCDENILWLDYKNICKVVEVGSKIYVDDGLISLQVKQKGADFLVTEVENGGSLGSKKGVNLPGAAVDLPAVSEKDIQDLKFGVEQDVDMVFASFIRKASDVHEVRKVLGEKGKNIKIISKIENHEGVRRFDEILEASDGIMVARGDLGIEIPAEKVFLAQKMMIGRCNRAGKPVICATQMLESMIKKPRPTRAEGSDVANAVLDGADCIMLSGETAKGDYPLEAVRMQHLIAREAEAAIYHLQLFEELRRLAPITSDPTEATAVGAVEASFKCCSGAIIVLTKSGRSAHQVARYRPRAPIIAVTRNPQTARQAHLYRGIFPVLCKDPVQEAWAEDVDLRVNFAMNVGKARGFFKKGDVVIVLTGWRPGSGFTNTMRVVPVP
How it was run: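 ATP production by PKM2 detected via luciferase luminescence after 1 h room-temperature reaction (0.1 nM enzyme, PEP at Km 0.5 mM, ADP 0.1 mM, pH 7.2 imidazole buffer). Inhibition scaled to no-enzyme control; activation referenced to 0.3 nM enzyme wells.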

[13] = biological target: Alpha-galactosidase A (Homo sapiens) (UniProt P06280); test: Counterscreen for Glucocerebrosidase Inhibitors: qHTS Assay for Human alpha-Galactosidase at pH 4.5 (AID 992); conditions: purified enzyme, fluorogenic substrate; series mostly up to 76.9 µM; further: 0% is about no effect
How it was run: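 Fluorogenic 1536-well qHTS at pH 4.5 (citrate, Tween-20): 2 nM enzyme, 80 uM 4-MU-alpha-galactoside, 20 min room temperature, NaOH/glycine stop. Titration 0.7 nM to 77 uM, data normalized to no-enzyme and full-activity controls, Hill-fitted AC50.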

[14] = biological target: alpha-glucosidase (Oryza sativa, rice) (UniProt Q653V4); test: Counterscreen for Glucocerebrosidase Inhibitors: qHTS Assay for Rice alpha-Glucosidase at pH 5.0 (AID 997); conditions: rice alpha-glucosidase enzyme activity; series mostly up to 76.9 µM;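 further: 0% = full activity with enzyme and -100% = basal without enzyme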
How it was run: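 Endpoint fluorogenic assay at pH 5.0: compounds (0.7 nM to 77 uM) titrated against 4 nM rice enzyme and 400 uM 4-MU-alpha-glucoside for 20 min at room temperature; NaOH/glycine stop, read ex 365/em 440 nm, Hill-fitted AC50.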

[15] = biological target: DNA dC->dU-editing enzyme APOBEC-3G (Homo sapiens) (UniProt Q9HC16); test: qHTS for inhibitors of Vif-A3G interactions: Validation (AID 588379); conditions: Vif-A3G protein interaction assay; series mostly up to 46.1 µM; further: 0% is about no effect
Sequence of DNA dC->dU-editing enzyme APOBEC-3G (Homo sapiens) (Q9HC16 whole entry, looked up): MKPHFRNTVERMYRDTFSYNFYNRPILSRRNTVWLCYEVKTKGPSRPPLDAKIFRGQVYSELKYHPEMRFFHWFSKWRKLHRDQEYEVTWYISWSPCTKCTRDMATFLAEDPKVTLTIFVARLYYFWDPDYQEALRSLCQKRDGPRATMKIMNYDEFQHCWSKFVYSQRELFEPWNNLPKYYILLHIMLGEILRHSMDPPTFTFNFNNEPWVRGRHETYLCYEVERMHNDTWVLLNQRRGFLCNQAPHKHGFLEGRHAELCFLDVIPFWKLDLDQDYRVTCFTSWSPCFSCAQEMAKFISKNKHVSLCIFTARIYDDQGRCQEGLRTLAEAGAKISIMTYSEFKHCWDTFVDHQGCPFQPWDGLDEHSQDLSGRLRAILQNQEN
How it was run: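 Yellow fluorescence (Ex 488, Em 500-530) of Vif-coexpressing HeLa A3G-eYFP cells, scanned by Acumen cytometer, reports blocked A3G degradation. Cells plated at 700/well overnight at 37 deg C before compound addition, then a further overnight compound incubation at 37 deg C.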

[16] = system: Zika virus NS2B-NS3 protease; test: Primary screen GU AMC qHTS for Zika virus inhibitors (AID 1347154); conditions: Zika NS2B-NS3 unlinked protease, AMC fluorogenic substrate; series mostly up to 54.1 µM;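 further: 0% = no-inhibitor control and -100% = no-enzyme control; nearly all actives have a fitted effect of over 70% in size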
How it was run: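 Unlinked Zika NS2B hydrophilic domain–NS3 protease complex at 25 nM in 10 mM Tris-HCl pH 8.0, 0.01% Tween 20, with an AMC peptide substrate. Fluorescence change (340/450 nm) over 15 min at room temperature, normalized to controls, fitted to 4-parameter Hill.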

[17] = biological target: Rap guanine nucleotide exchange factor 3 (Homo sapiens) (UniProt O95398); test: Confirmatory qHTS for agonist of cAMP-regulated guanine nucleotide exchange factor 3 (EPAC1) (AID 1645881); conditions: EPAC1 Rap1B BODIPY-GDP exchange fluorescence, 100% = cAMP control response; series mostly up to 154 µM;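 further: EPAC1 catalysed release of BODIPY-GDP from Rap1B seen as fluorescence loss; nearly all actives have a fitted effect of over 75% in size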
[18] = biological target: Rap guanine nucleotide exchange factor 4 (Homo sapiens) (UniProt Q8WZA2); test: Confirmatory qHTS for agonist of cAMP-regulated guanine nucleotide exchange factor 4 (EPAC2) (AID 1645884); conditions: EPAC2 GEF activity, Rap1B-BODIPY-GDP fluorescence, percent relative to cAMP agonist control; series mostly up to 154 µM;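 further: nucleotide exchange releases bodipy-GDP from Rap1 and this lowers its fluorescence; on the % scale 0 is the no-effect control and ±100 the full control effect; nearly all actives have a fitted effect of over 65% in size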
Sequence of Rap guanine nucleotide exchange factor 4 (Homo sapiens) (Q8WZA2 whole entry, looked up): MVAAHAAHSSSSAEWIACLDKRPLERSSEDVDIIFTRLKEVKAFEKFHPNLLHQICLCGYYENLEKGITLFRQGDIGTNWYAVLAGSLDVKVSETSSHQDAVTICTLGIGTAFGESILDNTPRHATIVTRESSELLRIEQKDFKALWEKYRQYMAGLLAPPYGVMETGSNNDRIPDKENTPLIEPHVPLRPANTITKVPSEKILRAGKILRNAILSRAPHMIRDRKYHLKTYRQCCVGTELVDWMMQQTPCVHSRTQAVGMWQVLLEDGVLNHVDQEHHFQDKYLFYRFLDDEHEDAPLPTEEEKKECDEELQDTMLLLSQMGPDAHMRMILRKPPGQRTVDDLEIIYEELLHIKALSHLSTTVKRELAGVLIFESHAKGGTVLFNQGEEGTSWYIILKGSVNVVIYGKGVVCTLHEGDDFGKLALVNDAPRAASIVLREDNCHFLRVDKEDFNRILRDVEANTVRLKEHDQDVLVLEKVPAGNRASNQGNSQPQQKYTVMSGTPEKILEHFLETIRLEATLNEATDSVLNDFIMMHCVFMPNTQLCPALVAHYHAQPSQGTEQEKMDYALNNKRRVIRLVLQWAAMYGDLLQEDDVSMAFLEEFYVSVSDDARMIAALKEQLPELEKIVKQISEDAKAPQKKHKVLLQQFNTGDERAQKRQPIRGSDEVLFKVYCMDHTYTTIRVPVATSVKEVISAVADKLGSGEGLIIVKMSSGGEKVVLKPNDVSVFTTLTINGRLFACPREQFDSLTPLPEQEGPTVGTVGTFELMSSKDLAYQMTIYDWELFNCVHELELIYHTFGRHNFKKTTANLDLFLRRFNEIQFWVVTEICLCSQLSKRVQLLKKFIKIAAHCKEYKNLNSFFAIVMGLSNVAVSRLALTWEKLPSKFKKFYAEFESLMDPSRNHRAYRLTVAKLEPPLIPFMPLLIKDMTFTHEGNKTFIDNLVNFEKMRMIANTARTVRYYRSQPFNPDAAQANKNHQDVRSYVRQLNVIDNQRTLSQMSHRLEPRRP

[19] = biological target: Cytochrome P450 1A2 (Homo sapiens) (UniProt P05177); test: p450-cyp1a2 (AID 410; calls by dose curve; further: potency means the concentration at half of the fitted maximal effect); conditions: recombinant CYP1A2, luciferin-ME demethylation, luminescence; series mostly up to 57 µM
Sequence of Cytochrome P450 1A2 (Homo sapiens) (P05177 whole entry, looked up): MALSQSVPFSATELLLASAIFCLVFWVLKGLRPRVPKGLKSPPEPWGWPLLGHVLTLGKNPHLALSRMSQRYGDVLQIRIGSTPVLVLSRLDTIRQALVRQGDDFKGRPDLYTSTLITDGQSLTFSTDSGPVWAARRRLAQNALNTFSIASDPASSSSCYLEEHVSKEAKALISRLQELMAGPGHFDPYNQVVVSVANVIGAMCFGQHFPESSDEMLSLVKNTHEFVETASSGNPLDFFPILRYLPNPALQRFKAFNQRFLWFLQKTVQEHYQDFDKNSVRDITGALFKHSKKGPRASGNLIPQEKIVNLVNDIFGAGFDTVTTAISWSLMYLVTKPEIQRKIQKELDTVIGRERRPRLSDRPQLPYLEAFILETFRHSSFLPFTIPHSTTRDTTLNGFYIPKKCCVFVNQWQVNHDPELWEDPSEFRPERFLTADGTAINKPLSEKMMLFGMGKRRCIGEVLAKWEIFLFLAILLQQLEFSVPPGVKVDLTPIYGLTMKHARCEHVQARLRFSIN
How it was run: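 O-Demethylation of luciferin 6' methyl ether by human CYP1A2 is monitored as luciferase luminescence. Substrate sits at Km (100uM); enzyme is 20nM. Values are scaled to 57 uM furafylline as maximal inhibition.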

[20] = biological target: Ubiquitin carboxyl-terminal hydrolase 1 (Homo sapiens) (UniProt O94782); test: Inhibitors of USP1/UAF1: Pilot qHTS (AID 504865); conditions: purified USP1/UAF1, Ub-rhodamine cleavage fluorescence; series mostly up to 114 µM;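 further: rhodamine fluorescence freed from ubiquitin-rhodamine substrate followed over time; top concentration of the series differs between compounds; on the % scale 0 is the no-effect control and ±100 the full control effect; nearly all actives have a fitted effect of over 35% in size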
How it was run: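 Enzyme-free wells gave the negative control, while test wells held 1nM USP1/UAF1 preincubated with compound for 15 min at room temperature. Ub-Rho at 150nM final started the reaction, and fluorescence at 480/540 nm was recorded kinetically.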

COCCOC(=O)C1=C(C)NC(C)=C(C(=O)OC(C)C)[C@@H]1c1cccc([N+](=O)[O-])c1
active: Potency [7] 7.08 µM
inactive: activity change, negative = inhibition [1] -20.1% | activity change, negative = inhibition [2] -10.3% | Potency [3] > 46 µM | Potency [4] > 46 µM | Potency [5] | outcome [6] | outcome [8] | outcome [9] | Potency [10] | Potency [11] | outcome [12] | outcome [13] | outcome [14] | Potency [15] | Potency [16] | outcome [17] | outcome [18]

N[C@H](C(=O)O)[C@H](OCc1ccccc1)C(=O)O
inactive: Potency [3] > 46 µM | Potency [4] > 46 µM | Potency [5] | Potency [20] | Potency [15] | Potency [16]
active: Potency [19] 31.6 µM
